# Results from PubChem BioAssay.
# Activity calls are given as the source filed them.
# Key:
# [1] = anti-His antibody binders, primary screen, artefact control for SMM control protein annotation, biochemical, small-molecule microarray, 635 nm fluorescence (AID 1128); conditions: anti-His Alexa647 antibody binding, higher = more signal;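 also: score merges feature fluorescence with signal-to-noise for each printed compound spot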
# [2] = system: Human papillomavirus type 1a E7 protein (residues 1-88); assay: HPV1a E7 small-molecule binders, primary screen, biochemical, small-molecule microarray, residues 1-88, 635 nm (AID 1129); conditions: small-molecule microarray binding, fluorescence 635 nm; higher = more signal
# [3] = target: Focal adhesion kinase 1 (Homo sapiens) (UniProt Q05397); assay: small-molecule microarray binders of FAK, primary screen, biochemical, 635/667 nm fluorescence, BSA, DTT (AID 1130); conditions: PTK2 binding, 635 nm fluorescence, higher = more signal;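 also: composite of spot emission at 667 nm and signal to noise over triplicate slides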
# Focal adhesion kinase 1 (Homo sapiens), sequence (Q05397 whole entry, looked up): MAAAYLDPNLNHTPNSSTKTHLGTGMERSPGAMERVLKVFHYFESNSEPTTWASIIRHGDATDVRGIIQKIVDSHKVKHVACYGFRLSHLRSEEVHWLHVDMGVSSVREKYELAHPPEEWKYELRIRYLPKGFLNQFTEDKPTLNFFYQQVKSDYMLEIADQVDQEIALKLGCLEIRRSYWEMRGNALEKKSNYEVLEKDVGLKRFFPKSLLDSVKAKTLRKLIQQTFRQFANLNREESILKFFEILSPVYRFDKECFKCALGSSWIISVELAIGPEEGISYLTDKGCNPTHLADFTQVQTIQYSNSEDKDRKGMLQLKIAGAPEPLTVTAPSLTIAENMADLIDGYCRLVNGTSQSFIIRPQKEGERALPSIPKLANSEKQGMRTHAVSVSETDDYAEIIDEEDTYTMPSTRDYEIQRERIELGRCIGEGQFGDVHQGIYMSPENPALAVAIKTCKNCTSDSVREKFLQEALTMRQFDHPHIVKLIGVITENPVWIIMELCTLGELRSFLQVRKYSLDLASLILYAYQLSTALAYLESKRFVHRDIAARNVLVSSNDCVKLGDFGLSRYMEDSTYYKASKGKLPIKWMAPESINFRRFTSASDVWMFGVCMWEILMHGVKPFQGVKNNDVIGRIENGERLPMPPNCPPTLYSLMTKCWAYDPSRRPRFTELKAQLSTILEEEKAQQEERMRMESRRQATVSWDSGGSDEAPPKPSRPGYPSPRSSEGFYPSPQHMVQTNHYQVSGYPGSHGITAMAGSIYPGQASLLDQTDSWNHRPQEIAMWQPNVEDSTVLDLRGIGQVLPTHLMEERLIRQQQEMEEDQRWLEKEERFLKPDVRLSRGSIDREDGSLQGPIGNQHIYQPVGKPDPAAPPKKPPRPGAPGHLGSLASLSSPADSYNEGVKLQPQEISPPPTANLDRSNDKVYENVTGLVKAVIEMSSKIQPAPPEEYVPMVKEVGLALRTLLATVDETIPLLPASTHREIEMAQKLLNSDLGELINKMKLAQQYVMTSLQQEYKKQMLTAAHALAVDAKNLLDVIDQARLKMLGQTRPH
# [4] = system: Fibrinogen (Alexa647-labelled); assay: fibrinogen binders on compound microarrays, profiling panel, artefact control for SMM control-protein annotation, biochemical, small-molecule microarray, 635/667 nm fluorescence (AID 1131); conditions: fibrinogen-A647 binding fluorescence, higher = more signal;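 also: z-score merges 667 nm fluorescence with per-spot signal-to-noise over triplicate slides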
# [5] = target: Follistatin (Homo sapiens) (UniProt P19883); assay: follistatin binders on small-molecule microarrays, primary screen, biochemical, small-molecule microarray, 635/667 nm fluorescence (AID 1132); conditions: FST binding, 635 nm fluorescence, higher = more signal
# Follistatin (Homo sapiens), sequence (P19883 whole entry, looked up): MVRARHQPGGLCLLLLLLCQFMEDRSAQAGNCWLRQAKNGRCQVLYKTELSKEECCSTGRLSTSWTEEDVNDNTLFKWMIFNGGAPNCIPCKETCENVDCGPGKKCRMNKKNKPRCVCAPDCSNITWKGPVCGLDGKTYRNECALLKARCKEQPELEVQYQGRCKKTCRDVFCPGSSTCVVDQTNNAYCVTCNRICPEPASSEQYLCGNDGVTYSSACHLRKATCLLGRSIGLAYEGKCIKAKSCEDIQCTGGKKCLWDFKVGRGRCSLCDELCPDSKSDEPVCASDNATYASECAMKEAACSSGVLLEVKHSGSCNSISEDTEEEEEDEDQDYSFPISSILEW
# [6] = target: Fibroblast growth factor 2 (Homo sapiens) (UniProt P09038); assay: FGF2 binders on small-molecule microarrays, primary screen, biochemical, small-molecule microarray, 635/667 nm fluorescence (AID 1133); conditions: small-molecule microarray binding, FGF2, fluorescence 635/667; higher = more signal
# Fibroblast growth factor 2 (Homo sapiens), sequence (P09038 whole entry, looked up): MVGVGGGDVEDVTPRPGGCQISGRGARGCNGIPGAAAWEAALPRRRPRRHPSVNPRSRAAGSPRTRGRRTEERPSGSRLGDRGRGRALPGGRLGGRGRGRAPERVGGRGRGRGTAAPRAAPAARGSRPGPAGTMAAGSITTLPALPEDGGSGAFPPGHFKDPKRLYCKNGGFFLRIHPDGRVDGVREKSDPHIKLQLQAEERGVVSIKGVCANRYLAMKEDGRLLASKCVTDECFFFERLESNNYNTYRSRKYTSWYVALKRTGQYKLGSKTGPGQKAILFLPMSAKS
# [7] = mitochondrial membrane potential change in A549 cells, profiling panel, cell-based, JC-1 fluorescence, basal, 24 h, 100 nL (AID 1138); conditions: higher = more signal;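 also: A549 lung adenocarcinoma cells under basal conditions with no added stimulus; test concentration not given here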
# Lefty1 = Lefty1 binders on small-molecule microarrays, primary screen, biochemical, small-molecule microarray, 635/667 nm fluorescence (AID 1139); conditions: small-molecule microarray binding, fluorescence 635/667; higher = more signal
# [8] = system: wheat germ agglutinin (Triticum aestivum), Alexa647-labelled; assay: wheat germ agglutinin binders on compound microarrays, profiling panel, artefact control for SMM control-protein annotation, biochemical, small-molecule microarray, 635/667 nm fluorescence (AID 1140); conditions: WGA-A647 binding, 635 nm fluorescence, higher = more signal;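 also: score merges 667 nm feature emission with signal to noise over triplicate slides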
# [9] = target: Luciferin 4-monooxygenase (Photinus pyralis) (UniProt P08659); assay: firefly luciferase enzyme inhibitors, primary screen, biochemical, luminescence, purified enzyme, 2006 set (AID 1141); conditions: SteadyGlo luminescence, 30 min, higher = more signal, called active from +8 up or from −8 down;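 also: cell-free assay with purified firefly luciferase at 100 ng per well in PBS; test concentration not given here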
# Luciferin 4-monooxygenase (Photinus pyralis), sequence (P08659 whole entry, looked up): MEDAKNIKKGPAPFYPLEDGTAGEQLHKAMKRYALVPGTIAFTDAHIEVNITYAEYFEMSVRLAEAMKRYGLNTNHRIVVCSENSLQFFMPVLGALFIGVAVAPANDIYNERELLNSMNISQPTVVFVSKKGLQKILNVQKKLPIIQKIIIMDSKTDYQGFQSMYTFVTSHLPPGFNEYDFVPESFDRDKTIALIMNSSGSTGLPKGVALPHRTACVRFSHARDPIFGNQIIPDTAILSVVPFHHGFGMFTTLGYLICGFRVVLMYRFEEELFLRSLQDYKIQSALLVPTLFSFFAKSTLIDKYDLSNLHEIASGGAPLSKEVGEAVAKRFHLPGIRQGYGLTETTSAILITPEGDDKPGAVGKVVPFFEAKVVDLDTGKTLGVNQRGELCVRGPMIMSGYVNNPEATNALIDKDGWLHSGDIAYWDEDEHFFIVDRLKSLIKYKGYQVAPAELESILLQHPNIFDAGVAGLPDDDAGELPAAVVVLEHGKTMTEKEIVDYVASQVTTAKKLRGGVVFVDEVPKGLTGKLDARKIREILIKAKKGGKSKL
Compound,composite z-score [1],composite z-score [2],composite z-score [3],composite z-score [4],composite z-score [5],composite z-score [6],z-score [7],composite z-score (Lefty1),composite z-score [8],z-score [9]
COC(=O)[C@@]1(Cc2ccc(F)cc2)[C@H]2c3cc(C(=O)N(C)C)n(C)c3C[C@H]2CN1C(=O)c1ccccc1,2.58,0.372,0.154,-0.0862,-0.524,0.263,0.239,-0.795,0.229,0.053 (inactive)
COC(=O)[C@@]1(Cc2ccc(OC)cc2)[C@H]2c3cc(C(=O)N4CCCC4)n(Cc4ccc(Cl)c(C(F)(F)F)c4)c3C[C@H]2CN1C(=O)c1ccccc1,1.27,1.19,0.421,0.972,1.34,0.433,1.38,0.125,1.07,0.166 (inactive)
O=C(NCCN1CCOCC1)[C@@H]1c2ccccc2C(=O)N(Cc2ccc(OC(F)(F)F)cc2)[C@H]1c1ccc(CO)cc1,1.97,0.292,0.022,-0.419,0.0596,-1.23,2.22,-0.332,-0.109,-0.408 (inactive)
C=C(COC)/C(=C/C[C@@H](OC(C)=O)c1ccccc1OCCO)c1cnc2ccccc2c1,0.782,1.06,0.423,0.0866,1.43,1.12,-0.159,1.54,1.2,-1.47 (inactive)
CCCNC(=O)[C@@]1(c2ccc([N+](=O)[O-])cc2)CC(=O)N(C(C)C)[C@@H]1c1ccc(CO)cc1,0.736,0.143,0.856,-1.19,-0.742,-0.914,-0.837,-0.844,1.19,-0.113 (inactive)
COCCOC(=O)N1C(=O)[C@@]2(c3ccccc31)[C@H](c1ccc(O)cc1)N1[C@H](c3ccccc3)[C@H](c3ccccc3)OC(=O)[C@H]1[C@@H]2C(=O)N1CCCCCCC1,2.71,1.21,0.791,0.941,1.46,1.74,-1.16,1.72,1.43,0.171 (inactive)
CCOC(=O)C[C@H]1[C@H](OC(=O)c2ccccc2-c2ccccc2)[C@@H](NC(=O)c2ccc3ccccc3c2)c2cc(OCCCO)ccc2N1C(=O)Cc1ccc(OC)cc1,-0.262,-0.191,0.0564,0.805,0.0992,-0.0445,0.847,-0.0328,-0.178,-0.146 (inactive)
CC(=O)NCCCC[C@@H]1NC(=O)[C@H]2C[C@@H](C(=O)NCCCCCCNC(=O)CS)[C@@H](c3cccc(OCCO)c3)N2C1=O,3.57,0.937,0.612,-0.256,1.36,1.63,-0.0905,0.0938,0.184,-0.399 (inactive)
CCCC=C(CCC)[C@@H](NC(=O)c1ccc(C(F)(F)F)cc1)c1ccc(C(F)(F)F)cc1,0.549,1.23,0.156,1,0.384,-0.635,2.65,0.131,1.38,2.29 (inactive)
O=C1O[C@@H](c2ccccc2)[C@@H](c2ccccc2)N2[C@@H](c3ccc(OCCO)cc3)[C@]3(C(=O)Nc4ccc(C#CC5(O)CCCCCC5)cc43)[C@@H](C(=O)Nc3nc4ccccc4s3)[C@H]12,0.0141,1.24,0.676,0.964,1.33,1.54,-2.12,1.22,1.09,-2.6 (inactive)
C=C(CCCC)/C(=C/C[C@@H](OC(C)=O)c1ccc(CO)o1)c1cnc2ccccc2c1,1.12,1.21,0.119,0.948,1.31,1.54,-0.587,1.51,1.27,-3.09 (inactive)
CC(C)(C)N1CC=CC23O[C@@H]4/C=C\CCCOC(=O)C4[C@H]2C(=O)N(CCCO)[C@@H]3C1=O (stereo not given in full),0.343,-0.849,-0.572,-2.06,-0.768,-0.811,-0.534,-0.538,-1.38,0.552 (inactive)
CC(C)(C)OC(=O)CC[C@]1(C(=O)NCC(O)CO)N=C(c2ccc(OCCCO)cc2)O[C@H]1c1ccccc1N=[N+]=[N-] (stereo not given in full),2.42,1.01,0.696,0.953,1.38,0.581,0.739,-0.41,1.3,-8.87 (active)
COc1ccccc1CN1C(=O)c2ccccc2[C@](Cc2ccccc2I)(C(=O)NCC(C)C)[C@@H]1c1ccc(CO)cc1,-0.718,0.654,-0.299,0.378,1.05,0.133,2.54,-0.803,0.0043,-1.22 (inactive)
O=C1O[C@H](c2ccccc2)[C@H](c2ccccc2)N2[C@H]1[C@@H](C(=O)N1CCN(c3ncccn3)CC1)[C@]1(C(=O)Nc3ccc(C#CCCO)cc31)[C@H]2c1ccc(O)cc1,0.144,0.762,1.38,0.888,0.809,0.115,-0.683,0.186,0.766,-0.538 (inactive)
COc1ccc([Si](C)(C)[C@H]2[C@H](CCO)O[C@@]3(C(=O)N(Cc4ccc(NC(=O)[C@H](C)O)cc4)c4ccccc43)[C@@H]2C)cc1,1.4,1.23,0.382,0.68,0.728,0.634,-1.45,0.568,0.355,-0.234 (inactive)
CCOC(=O)C[C@H]1[C@H](OC(=O)c2ccccc2-c2ccccc2)[C@@H](NC(=O)C2CCCCC2)c2cc(OCCCO)ccc2N1C(=O)c1ccc2ccccc2n1,0.316,0.667,0.853,0.593,1.15,0.889,0.309,1.09,0.27,0.595 (inactive)
